{"source": "PubChem BioAssay (EPA / NIEHS)", "note": "Several values for one entry are separate records, joined by “and”; a condition that tells them apart may be missing. Identical values can stand only once. Inconclusive results are not listed. Activity calls are given as the source filed them. The calls were made as follows: active = hit-call score of the fitted dose curve at least 0.9, where 1 is the maximum; inconclusive = response in the unintended direction; inactive = score below 0.9.", "data": [{"biological_target": "Protein deacetylase HDAC6 (Homo sapiens) (UniProt Q9UBN7)", "sequence (Q9UBN7 whole entry, looked up)": "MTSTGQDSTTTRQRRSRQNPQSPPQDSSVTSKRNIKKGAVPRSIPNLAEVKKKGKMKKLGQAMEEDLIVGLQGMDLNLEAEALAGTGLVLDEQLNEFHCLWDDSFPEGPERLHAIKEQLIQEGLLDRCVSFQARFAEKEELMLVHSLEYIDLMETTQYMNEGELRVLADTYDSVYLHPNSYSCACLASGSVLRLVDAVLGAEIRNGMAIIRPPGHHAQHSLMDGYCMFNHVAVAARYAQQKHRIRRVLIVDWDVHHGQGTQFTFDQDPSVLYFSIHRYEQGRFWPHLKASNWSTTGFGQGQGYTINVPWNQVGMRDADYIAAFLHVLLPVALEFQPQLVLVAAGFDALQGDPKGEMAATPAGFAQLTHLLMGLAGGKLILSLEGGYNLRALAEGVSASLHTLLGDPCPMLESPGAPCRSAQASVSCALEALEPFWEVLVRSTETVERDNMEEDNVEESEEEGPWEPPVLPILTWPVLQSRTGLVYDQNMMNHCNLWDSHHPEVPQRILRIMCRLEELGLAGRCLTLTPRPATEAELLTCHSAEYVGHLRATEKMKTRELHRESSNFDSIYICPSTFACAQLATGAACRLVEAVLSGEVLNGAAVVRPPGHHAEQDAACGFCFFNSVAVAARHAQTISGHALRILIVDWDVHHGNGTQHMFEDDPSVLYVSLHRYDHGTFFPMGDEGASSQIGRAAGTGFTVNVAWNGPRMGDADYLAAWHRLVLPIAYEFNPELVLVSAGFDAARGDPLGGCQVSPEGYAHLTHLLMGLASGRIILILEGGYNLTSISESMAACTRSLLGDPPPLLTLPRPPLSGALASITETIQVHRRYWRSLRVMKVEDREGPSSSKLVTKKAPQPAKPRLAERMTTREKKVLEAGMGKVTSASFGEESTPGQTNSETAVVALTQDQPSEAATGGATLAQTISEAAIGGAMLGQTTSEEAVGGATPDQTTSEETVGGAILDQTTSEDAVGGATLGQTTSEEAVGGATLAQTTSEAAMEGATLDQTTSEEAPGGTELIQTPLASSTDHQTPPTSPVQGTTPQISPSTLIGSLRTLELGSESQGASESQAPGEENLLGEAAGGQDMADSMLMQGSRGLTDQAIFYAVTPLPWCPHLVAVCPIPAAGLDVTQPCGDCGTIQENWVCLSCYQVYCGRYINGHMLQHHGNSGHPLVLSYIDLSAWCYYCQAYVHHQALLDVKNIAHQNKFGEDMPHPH", "experiment": "NVS_ENZ_hHDAC6: NovaScreen (NVS) Enzymatic Assay for human Histone Deacetylase 6 (HDAC6) (AID 2283164)", "protocol": "NVS_ENZ_hHDAC6 is a biochemical, single-readout assay that uses extracted gene-proteins in a cell-free assay. Measurements were taken 1 hour after chemical dosing in a 384-well plate.NVS_ENZ_hHDAC6 is one of one assay component(s) measured or calculated from the NVS_ENZ_hHDAC6 assay. It is designed to make measurements of enzyme activity, a form of enzyme reporter, as detected with fluorescence intensity signals by Fluorescence and electrophoretic mobility shift technology.Data from the assay component NVS_ENZ_hHDAC6 was analyzed into 1 assay endpoint. This assay endpoint, NVS_ENZ_hHDAC6, was analyzed in the positive analysis fitting direction relative to DMSO as the negative control and baseline of activity. Using a type of enzyme reporter, loss-of-signal activity can be used to understand changes in the enzymatic activity as they relate to the gene HDAC6. Furthermore, this assay endpoint can be referred to as a primary readout, because this assay has produced multiple assay endpoints where this one serves a enzymatic activity function. To generalize the intended target to other relatable targets, this assay endpoint is annotated to the hydrolase intended target family, where the subfamily is histone deacetylase.\nBinding assays used specific radioligands (tritiated, iodinated) with non-radioactive competitive displacement ligands in agonist or antagonist protocols (as indicated) and various reference compounds and inhibitors to titrate specific binding to receptors and transporters. Most enzyme assays (CYPs, kinases, phosphatases, proteases, HDACs) used recombinant protein and specific substrates (fluorescence mostly, some colorimetric and radioactive) and inhibitors, followed by a biochemical separation of substrate and product. All assays for the biochemical HTS were initially run in duplicate at a single concentration (10 uM for CYP450 assays and 25 uM for all others). Assay-chemical combinations meeting a pre-defined threshold (e.g., 30% inhibition and other criteria defined below) were then run in singleton concentration-response format with maximum concentration of 20 uM for CYPs and 50 uM for all others. Each assay was run with positive and negative controls, and concurrent controls on every plate. The follow-up (secondary) screen tested active chemical-pairs in concentration series, as well as a few additional assays not tested in the primary screen, some selected negative inactives, and several cases re-run in the concentration series for confirmatory purposes.", "values": [{"compound": "CCCCCCCCCCCCc1ccccc1", "outcome": "inactive"}, {"compound": "CCCc1cc(=O)[nH]c(=S)[nH]1", "outcome": "inactive"}, {"compound": "NCCO", "outcome": "inactive"}, {"compound": "O=C1c2ccccc2C(=O)N1CCc1noc(-c2ccc(CN3CCCCCC3)s2)n1", "outcome": "inactive"}, {"compound": "CCN(CC)CCOc1ccc(C(=C(Cl)c2ccccc2)c2ccccc2)cc1", "outcome": "inactive"}, {"compound": "C1CCC(SSC2CCCCC2)CC1", "outcome": "inactive"}, {"compound": "CC(CO)OC(C)CO", "note": "(stereo not drawn) (tested in a mixture with another compound)", "outcome": "inactive"}, {"compound": "O=c1[nH]cnc2c1ncn2[C@H]1CC[C@@H](CO)O1", "outcome": "inactive"}, {"compound": "CC[C@H](C)C(=O)O[C@H]1C[C@@H](C)C=C2C=C[C@H](C)[C@H](CC[C@@H]3C[C@@H](O)CC(=O)O3)[C@H]21", "outcome": "inactive"}, {"compound": "CSc1ccc(Oc2ccc(S(N)(=O)=O)cc2CN(C)C)cc1C", "outcome": "inactive"}, {"compound": "On1ccccc1=S", "outcome": "inactive"}, {"compound": "CCc1ccc(O)c(C(C)(C)C)c1", "outcome": "inactive"}, {"compound": "CC(=O)[C@H]1CC[C@H]2[C@@H]3CCC4=CC(=O)CC[C@]4(C)[C@H]3CC[C@]12C", "outcome": "inactive"}, {"compound": "Cc1ccc(N)cc1O", "outcome": "inactive"}, {"compound": "CC(C)CCCCCCc1ccc(O)cc1", "outcome": "inactive"}, {"compound": "CCCCCCC(=O)O", "outcome": "inactive"}, {"compound": "Cn1c(=O)cc(Oc2ccc(F)cc2F)c2cnc(NCC(C)(C)O)nc21", "outcome": "inactive"}, {"compound": "CC(N)=O", "outcome": "inactive"}, {"compound": "Nc1cccc2c(N)cccc12", "outcome": "inactive"}, {"compound": "Cc1ncc([C@@H](CCCCCCc2ccc3c(n2)NCCC3)CC(=O)O)cn1", "AC50": "14.9 µM (active)"}, {"compound": "S=C(S)NCCNC(=S)S.[Mn+2].[S-]C([S-])=NCCN=C([S-])[S-].[Zn+2]", "AC50": "233 nM (active) and 815 nM (active)"}, {"compound": "N#CSCSc1nc2ccccc2s1", "AC50": "25 µM (active)"}, {"compound": "CCCCCCCC/C=C\\CCCCCCCC(=O)OC[C@@H](O)[C@H]1OC[C@H](O)[C@H]1O", "outcome": "inactive"}, {"compound": "Cc1occc(=O)c1O", "outcome": "inactive"}, {"compound": "NC(=O)NO", "outcome": "inactive"}, {"compound": "Cc1[nH]cnc1C[C@H]1CCc2c(C)c3ccccc3n2C1=O", "outcome": "inactive"}, {"compound": "CCCC(CCC)C(=O)O", "outcome": "inactive"}, {"compound": "C#C[C@]1(O)CC[C@H]2[C@@H]3CCC4=CC(=O)CC[C@@H]4[C@H]3CC[C@@]21C", "outcome": "inactive"}]}]}
